Results filed as inconclusive are left out. Active and inactive are the calls of the source. Calls come from the whole dose curve; as a rule, active = well fitted cell-killing curve with a large enough effect; inconclusive = small, poorly fitted or top-dose-only effect, or effect the other way; inactive = flat fitted curve, though single readings scatter.
test: Compound cytotoxicity measured by an ATP content assay as a counter-screen for lead compounds in human astrocytoma cell line (SNB-19); conditions: SNB-19 astrocytoma viability, ATP luminescence; series mostly up to 46.1 µM; activity change, negative = cytotoxicity: at the top concentration
Method: National Center for Advancing Translational Sciences [NCATS] Johns Hopkins University School of Medicine Florida State University Assay Overview: Many compounds can cause cytotoxicity at high compound concentrations. […] The compound cytotoxicity may also cause side effects or toxicity in human. Thus, the compound cytotoxicity needs to be measured in each cell type and each compound incubation time - same as these in the compound screening assay. The compound cytotoxicity can be measured by cell viability assays such as the ATP content assay. We use an ATP content assay kit for cell viability measurement. It measures ATP content (level) in human astrocytoma cell line (SNB-19) using a luminescence readout that is proportional to viable cell numbers. Decrease in the luminescence signal after the compound treatment indicates reduced cell viability and cell death caused by compound treatment.
Assay Protocol Summary: The medium for SNB-19 cells is composed of RPMI 1640 (ATCC, Cat.# 30-2001), 10% fetal bovine serum (FBS) (GE healthcare Life Sciences, Cat.# SH30071.03), and 1% Pen/Strep (Gibco, Cat.# 15140-122). The ATP content assay kit (PerkinElmer, Cat.# 6016731) was used to determine cell viability. The reagent was reconstituted and prepared as described by the manufacturer. Cells were seeded in 384- or 1536-well assay plates and cultured at 37 C with 5% CO2 for 16 to 20 hours. The typical cell seeding density in the 1536-well plate assay is 250 cells/well in 3ul medium for SNB-19 cells in tissue culture treated plates. Compounds were added to cells and incubated for a specific time such as 6, 24, or 72 hours before addition of the reagent mixture of the ATP content assay kit at 1:1 ratio. After incubation at room temperature for 10 minutes, the luminescence intensity in assay plates was measured using a ViewLux plate reader (PerkinElmer). […] The percentage inhibitions of the decreased cell viability by small molecules were then calculated that indicate compound cytotoxicity.

Row | Structure (SMILES) | activity change, negative = cytotoxicity | Potency
1 | Cc1cccc(/C=C/c2ccccc2)n1 | -22.7% (inactive) | 
2 | Cc1nc(N)sc1-c1ccnc(Nc2ccc(N3CCOCC3)cc2)n1 | 8.47% (inactive) | 
3 | COc1ccc(CC2=NN3C([C@@H](CCc4ccccc4)[C@@H](C)O)=NC(C)C3C(=O)N2)cc1OC (stereo not given in full) | 10.1% (inactive) | 
4 | NC(N)=NN=C(/C=C/c1ccc([N+](=O)[O-])o1)/C=C/c1ccc([N+](=O)[O-])o1 |  | 17.3 µM (active)
5 | CN(C)c1ccc2cc(C(=O)N[C@@H](CCCN=C(N)CCl)C(=O)NCc3ccccc3)ccc2c1 | 4.93% (inactive) | 
6 | CC(=O)Oc1ccccc1C(=O)Nc1ncc([N+](=O)[O-])s1 | -25.3% [at 88.3 µM] (inactive) | 
7 | C[C@H](NC(=O)C(=O)Nc1ccccc1C(C)(C)C)C(=O)N[C@@H](CC(=O)O)C(=O)COc1c(F)c(F)cc(F)c1F | 0.887% (inactive) | 
8 | CNC1[C@H](O)C(O[C@@H]2C(O)C(O[C@H]3O[C@H]([C@@H](C)NC)CC[C@H]3N)[C@@H](N)C[C@H]2N)OC[C@]1(C)O (stereo not given in full) | 27.5% (inactive) | 
9 | CCCC(=O)OC[C@@H](OC(=O)CCC)[C@@H](OC(=O)CCC)[C@H](Cn1c2nc(=O)[nH]c(=O)c-2nc2cc(C)c(C)cc21)OC(=O)CCC | -10.5% (inactive) | 
10 | COc1ccc(-c2cc(=S)ss2)cc1 | -1.94% (inactive) | 
11 | CCOCCOC(=O)/C=C/c1ccc(OC)cc1 | 15.8% (inactive) | 
12 | COc1cc2nc(N3CCN(C(=O)C4CCCO4)CC3)nc(N)c2cc1OC (stereo not given) | 7.25% (inactive) | 
13 | O=C(Nc1ccc(OC(F)(F)F)cc1)c1sccc1NCc1ccnc2ccccc12 | -25% (inactive) | 
14 | O=c1cc(-c2ccccc2)oc2cc(O)c(O)c(O)c12 | -3.37% (inactive) | 
15 | Oc1cc(O)cc(/C=C/c2ccc(O)c(O)c2)c1 |  | 24.5 µM (active)
16 | O=S(=O)(O)CCSSCCS(=O)(=O)O | -11.8% (inactive) | 
17 | O=C(O)[C@@H](c1ccc(OCc2ccc3ccccc3n2)cc1)C1CCCC1 | 5.33% (inactive) | 
18 | CN1CC(=O)N/C1=N/C(=O)Nc1cccc(Cl)c1 | -5.23% (inactive) | 
19 | O=c1c(-c2ccc(O)cc2)coc2cc(OC3O[C@H](CO)[C@H](O)[C@H](O)[C@H]3O)cc(O)c12 (stereo not given in full) | -18.9% (inactive) | 
20 | CC(C)c1ccc2oc3nc(N)c(C(=O)O)cc3c(=O)c2c1 |  | 1.55 µM (active)

Row | Structure (SMILES) | activity change, negative = cytotoxicity | Potency
21 | O=C1C(Cl)=C(NCCN2CCOCC2)C(=O)c2ncccc21 |  | 6.15 µM (active)
22 | O=C(O)c1ccccc1NCCc1ccccc1 | 27.1% (inactive) | 
23 | O=c1[nH]nc(Sc2ncc([N+](=O)[O-])s2)n1-c1ccc2c(c1)OCCO2 |  | 4.89 µM (active)
24 | CC1(C)Cc2c(sc(NC(=S)NC(=O)c3ccccc3)c2C(=O)O)CO1 | 10.2% (inactive) | 
25 | [O-][n+]1ccccc1SSc1cccc[n+]1[O-] |  | 0.708 µM (active)
26 | Cc1c(NC(=O)c2ccc(C(C)(C)C)cc2)cccc1-c1cn(C)c(=O)c(Nc2ccc(C(=O)N3CCOCC3)cc2)n1 | -5.55% (inactive) | 
27 | COc1cccc2c1C(=O)c1c(O)c3c(c(O)c1C2=O)C[C@@](O)(C(=O)CO)C[C@@H]3O[C@H]1C[C@H](N)[C@H](O[C@@H]2CCCCO2)[C@H](C)O1 | -20.6% (inactive) | 
28 | CC(C(=O)O)c1ccc(C(=O)c2ccccc2)s1 (stereo not given) | -14.1% (inactive) | 
29 | NC1CCC(Nc2nc(Nc3ccc(C(=O)N4CCCCC4)cc3)c3ncn(-c4cccc(F)c4)c3n2)CC1 (stereo not given) | 10.2% (inactive) | 
30 | CCCS(=O)c1ccc2nc(NC(=O)OC)[nH]c2c1 (stereo not given) | 16.2% (inactive) | 
31 | CC(=O)Oc1cccc2c1C(=O)c1c(OC(C)=O)cc(C(=O)O)cc1C2=O | -12.9% (inactive) | 
32 | CC(O)=C(C#N)C(=O)Nc1ccc(C(F)(F)F)cc1 |  | 8.69 µM (active)
33 | CN1CC(=O)N2C(Cc3c([nH]c4ccccc34)[C@H]2c2ccc3c(c2)OCO3)C1=O (stereo not given in full) | 12.4% (inactive) | 
34 | N#C/C(=C\c1ccc(O)c(O)c1)C(=O)Nc1ccccc1 | 9.03% (inactive) | 
35 | Oc1ccc(/C=C/c2cc(O)cc(O)c2)cc1 |  | 24.5 µM (active)
36 | COc1ccnc2c1CCCCC2S(=O)c1nc2ccccc2[nH]1 (stereo not given) | -9.48% (inactive) | 
37 | O=S(=O)(O)c1ccc2nc(-c3ccccc3)[nH]c2c1 | 1.86% (inactive) | 
38 | O=C(Nc1ncc([N+](=O)[O-])s1)c1cccs1 | -14.7% (inactive) | 
39 | C[C@@H]1CCN(C(=O)CC#N)C[C@H]1N(C)c1ncnc2[nH]ccc12 | 14.7% (inactive) | 
40 | CC[C@@]1(O)C[C@H](O[C@H]2C[C@H](N(C)C)[C@H](O[C@H]3C[C@H](O)[C@H](O[C@H]4CCC(=O)[C@H](C)O4)[C@H](C)O3)[C@H](C)O2)c2c(cc3c(c2O)C(=O)c2c(O)cccc2C3=O)[C@@H]1C(=O)OC | -16.8% (inactive) | 

Reference: PubChem BioAssay AID1224862 (National Center for Advancing Translational Sciences (NCATS), 2016)
